The text below walks through data of PubChem BioAssay.

By inhibition is commonly meant the change of the read-out against control, counted positive when it falls.

Molecules are shown by their SMILES. Calls of active or inactive are those of the source. The rule behind the calls is not given here.

The target in this experiment is Pantothenate synthetase (Mycobacterium tuberculosis (strain ATCC 25618 / H37Rv)) (UniProt P9WIL5). As to the kind of experiment: Recombinant Mtb pantothenate synthetase (PanC) inhibitors, coupled enzyme, confirmatory (AID 375).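 Note: 0% = full reaction with vehicle and 100% = no enzyme background.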 The settings on record: coupled enzyme assay; at 10 µM, hits give high values.
Pantothenate synthetase (Mycobacterium tuberculosis (strain ATCC 25618 / H37Rv)), sequence (P9WIL5 whole entry, looked up): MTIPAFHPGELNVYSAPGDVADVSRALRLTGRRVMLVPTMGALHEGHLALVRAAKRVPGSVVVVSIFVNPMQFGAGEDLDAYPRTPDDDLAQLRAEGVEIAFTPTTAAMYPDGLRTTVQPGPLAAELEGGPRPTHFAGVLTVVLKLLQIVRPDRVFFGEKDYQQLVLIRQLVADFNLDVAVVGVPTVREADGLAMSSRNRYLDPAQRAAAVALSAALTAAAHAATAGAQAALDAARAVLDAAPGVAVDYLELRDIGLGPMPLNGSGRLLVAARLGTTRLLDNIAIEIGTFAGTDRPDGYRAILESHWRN
On to `CCN(CC)S(=O)(=O)c1ccc2c(c1)nc(SCC(=O)NC1CC1)n2-c1ccccc1OC`, for which the inhibition was 0% (inactive). As to `COc1cccc(-c2nc(CS(=O)CC(=O)NCCCOC(C)C)c(C)o2)c1` (configuration not stated), the inhibition was 2% (inactive). To `Cc1ccnc(SCCn2c(N3CCN(Cc4ccccc4)CC3)nc3c2c(=O)[nH]c(=O)n3C)n1` belongs 0% (inactive); to `Cn1cnnc1SCC(=O)Nc1sc2c(c1C#N)CCCCC2`, 1% (inactive). Consider `CN(C)CC(=O)N1c2ccccc2CCc2ccc(NC(=O)c3ccc(N)cc3)cc21`, for which the inhibition is 0% (inactive). To `O=C(C1CCCO1)N1CCN(Cc2nc3ccccc3c(=O)[nH]2)CC1` (configuration not stated) belongs 0% (inactive); to `O=c1oc2ccccc2c(O)c1C=NCc1ccccn1`, 0% (inactive); to `CCSc1oc(-c2ccco2)nc1S(=O)(=O)c1ccccc1`, 0% (inactive). To `Cc1ccc(SCc2[nH]nc3c2C(c2ccc(C)o2)C(C#N)=C(N)O3)cc1` (configuration not stated) belongs 3% (inactive); to `O=C(NCCc1ccccn1)c1ccc(COc2ccccc2)o1`, 0% (inactive); to `CCCCc1cc(=O)oc2cc(C)cc(OC(C)C(=O)O)c12` (configuration not stated), 0% (inactive).

As for `CC1(C)S[C@@H]2[C@H](NC(=O)[C@H](N)c3ccccc3)C(=O)N2[C@H]1C(=O)O`, the inhibition was 2% (inactive).

In the case of `COCCCN(C)C1CCN(C(=O)Nc2ccc(F)cc2)CC1`, the inhibition is 0% (inactive). The same measure for `CCCN(C(=O)CSc1nnc(-c2ccoc2C)n1N)C1CCS(=O)(=O)C1` (configuration not stated): 0% (inactive). The same measure for `CCCCC(=O)Nc1c(O)c2ccccc2[nH]c1=O`: 0% (inactive). The same measure for `COC(=O)COc1ccc(C(=O)OC)cc1`: 2% (inactive). On to `COc1ccc(NC(=O)CCNC(=O)Cn2ccc3ccccc3c2=O)c(OC)c1`, for which the inhibition is 0% (inactive).
